# Compound activity as filed in PubChem.
# ELG1 repair inh – inhibitors of ELG1-dependent DNA repair in HEK293T cells | HEK293T ELG1-luciferase reporter, luminescence, 16 h; DNA damage induced by 5-fluorouridine | Potency, µM (doses to about 46.1 µM), without a hit: top-dose activity change, negative = inhibition, hits mostly inhibitors | hit rate 2.3% among 330,000; also: % is scaled to controls: 0 for no effect and ±100 for the full control effect; nearly all actives have a fitted effect of over 55% in size
#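 HEK293T cells expressing luciferase-tagged ELG1 (2,000/well) received 5-Fluorouridine plus compound or DMSO for 16 hr at 37 °C. Luciferase was read by ONE-Glo luminescence after 30 min at room temperature.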
# Nrf2 activator – activates Nrf2 signaling; Potency, µM (titrated, usually from 46.1 µM), for the others: at the top dose activation, actives largely listed as activators; AREc32 ARE-luciferase reporter (MCF7-derived line), luminescence, 24 h; hit rate 0.31% among 410,000; AID 624171; also: % of control where 0% means no effect; nearly all actives have a fitted effect of over 65% in size
#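 ARE activation measured as luciferase luminescence (Steady-Glo, 30 min RT) in AREc32_Fluc cells after 24 hr compound exposure at 37 deg C, 5% CO2; cells seeded overnight at 1000/well in OPTI-MEM, 5% FBS.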
# A549 tox – counter-screen for Nrf2 inhibitors: cytotoxicity in A549 cells; A549 ARE-Fluc cells, CellTiter-Fluor viability, 18-24 h; Potency, µM (doses to about 46 µM), without a hit: at the highest dose activity change, negative = cytotoxicity, actives largely listed as inhibitors; hit rate 0.16% among 390,000; AID 504648; also: % is scaled to controls: 0 for no effect and ±100 for the full control effect
#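 Cytotoxicity counterscreen: CellTiter-Fluor fluorescence was measured in A549 ARE_Fluc cells after 18-24 h of compound exposure in a concentration series. The subsequent BugLite luminescent read reports ARE-luciferase activity.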
# Nrf2 block – Nrf2 pathway inhibition; A549 ARE-Fluc reporter, luciferase luminescence, 18-24 h; Potency, µM (doses to about 46 µM), for the others: top-dose activity change, negative = inhibition, actives largely listed as inhibitors; hit rate 2.1% among 360,000; AID 504444; also: % is scaled to controls: 0 for no effect and ±100 for the full control effect; nearly all actives have a fitted effect of over 60% in size
#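 A549 ARE_Fluc cells (5000/well, 5% FBS OPTI-MEM) pre-incubated 2 h, then treated with compounds 18-24 h at 37C/5% CO2 in concentration-response. CellTiter-Fluor viability read first; BugLite luciferase luminescence after 15 min at room temperature gives Nrf2 activity.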
# The depositor's hits bear a star; u = inconclusive; x = no result given; [ ] = dose if it differs, or a comment. An excerpt weighted towards active compounds, which were near 3.7% of everything screened. Calls follow the shape of the dose curve; as a rule, active = well fitted curve in the direction sought with a large enough effect; inconclusive = small, poorly fitted or top-dose-only effect, or another doubt; inactive = no such curve, though single readings can be large; an effect the other way counts as inactive or inconclusive. Potency is read from the fitted curve at half-maximal effect.
SMILES,ELG1 repair inh,Nrf2 activator,A549 tox,Nrf2 block
COC(=O)C1=C(C(=O)OC)[C@@H]2N(Cc3ccccc3)c3ccccc3[C@@]23C[C@@H](C(=O)OC)N(C(=O)c2cc(C)oc2C)C3=N1,x,-2%,-16%,23µM*
Cn1c(=O)n(C)c2cc(NC(=O)CCl)ccc21,u,u,u,18µM*
CCN1C(=C(C#N)C#N)C=Cc2cc(C)ccc21,17%,0%,0%,0%
Cn1cccc1C(=O)OCC(=O)NCc1ccc2c(c1)OCO2,u,4%,7%,u
Cc1ccc(S(=O)(=O)N2CCOCC2)cc1C(=O)N1CCN(c2ccc(C(F)(F)F)cn2)CC1,u,4%,0%,26µM*
O=C(/C=C/c1cccs1)c1cc(Br)ccc1OC(=O)N1CCOCC1,16µM*,9%,-11%,u
Cn1c(=O)c2c(ncn2Cc2cccc(Cl)c2)n(C)c1=O,-23%,3%,-3%,u
CC(=O)c1ccc(OCC(O)COc2ccc(C(C)=O)cc2)cc1,-5%,0%,3%,1%
O=S(=O)(NCc1ccncc1)c1ccc(F)c(F)c1,x,0%,x,x
CC(C)C(=O)N1CCN(c2ccccc2NC(=O)COc2ccc(C3CCCCC3)cc2)CC1,21µM*,0%,u,u
COc1ccc(-n2nc(N)c(C(N)=O)n2)cc1,u,3%,0%,7%
CCOC(=O)c1c(N)n(-c2ccc(N)cc2)c2nc3ccccc3nc12,9.2µM*,0%,-11%,-19%
CCOC(=O)C1CCN(C(=O)CC(C)S(=O)(=O)c2ccc3c(c2)NC(=O)CO3)CC1 (configuration not stated),-10%,0%,-1%,-1%
COC(=O)C1=C(C(=O)OC)[C@@H]2N(Cc3ccccc3)c3ccccc3[C@@]23C[C@@H](C(=O)OC)N(C(=O)c2cccs2)C3=N1,0%,2%,u,29µM*
Cc1sc2ncn(CC(=O)NCCCC(=O)Nc3ccc(C(C)C)cc3)c(=O)c2c1C,27%,-1%,u,29µM*
C/C(=N\NC(=O)c1ccc(CN(C)S(=O)(=O)c2ccc(C)cc2)cc1)c1ccc(OC(F)F)cc1,u,0%,-18%,5.2µM*
Cc1ccc(S(C)(=O)=O)cc1C(=O)Nc1cccc(S(=O)(=O)N2CCCCCC2)c1,12µM*,0%,-8%,-1%
O=C(CSc1nnnn1-c1ccccc1)CC(=O)Nc1ccc(Cl)cc1,16µM*,5%,-16%,x
O=C1CC(O)(C(F)F)Oc2ccc3ccccc3c21 (configuration not stated),16µM*,0%,1%,2%
COc1ccc(C(=O)Nc2ccccc2C(=O)NC(Cc2ccc(O)cc2)C(=O)NNC(=O)c2ccccc2)cc1 (configuration not stated),16µM*,3%,-8%,11%
Cc1ccc(CNC(=O)c2cc(S(=O)(=O)N3CCCCC3)ccc2N2CCOCC2)cc1,u,-1%,u,21µM*
COc1cc(NC(=O)CN2C(=O)NC(c3ccccc3)(c3ccccc3)C2=O)c(C)cc1[N+](=O)[O-],u,6%,-17%,29µM*
N#Cc1ccc(NC(=O)COC(=O)C2Cc3ccccc3CN2C(=O)c2ccccc2)cc1 (configuration not stated),10µM*,-1%,u,7.3µM*
COc1ccccc1OCC(=O)N(Cc1cccs1)C1CCS(=O)(=O)C1 (configuration not stated),x,-1%,-9%,-3%
COc1ccc(-c2csc3ncnc(NCCN4CCOCC4)c23)cc1,13µM*,-1%,-19%,u
SMILES,ELG1 repair inh,Nrf2 activator,A549 tox,Nrf2 block
Cc1ccc(CNC(=O)c2ccc(N3Cc4ccccc4Oc4ncccc43)s2)cc1,x,5%,-5%,-4%
CC(C)CNS(=O)(=O)c1ccc(CCC(=O)N2CCN(c3ccccc3)CC2)cc1,u,2%,u,10µM*
COC(=O)c1ccccc1NC1=C/C(=N\S(=O)(=O)c2cccs2)c2ccccc2C1=O,5.2µM*,13%,u,-5%
CN(CC(=O)Nc1cccc(F)c1)C(=O)CN1C(=O)NC2(CCCC2)C1=O,12%,-1%,0%,10%
COCCCNC(=O)/C(C#N)=C/c1c(N2CCN(c3ccccc3)CC2)nc2c(C)cccn2c1=O,21µM*,5%,4%,u
CCOc1ccc(C(C)=O)cc1CSC(=N)N,-12%,0%,-10%,17%
CCOC(=O)N1CCN(C(=O)c2ccc3nc(SCc4ccc(F)cc4)n(C)c3c2)CC1,13µM*,3%,-4%,16µM*
CC(=O)NC(CC(=O)N(Cc1ccccc1)c1cccc(C)c1)c1ccccc1 (configuration not stated),-4%,2%,-4%,1%
Cc1noc2ncnc(N3CCN(c4ccc(F)cc4)CC3)c12,u,0%,-6%,7.3µM*
CCOC(=O)C1=C(CSc2nc3ccccc3s2)NC(=O)NC1c1cc(C)ccc1C (configuration not stated),u,5%,-6%,u
COc1cccc2c1OCC(CN1CCN(CCC(C)C)C(CCO)C1)=C2 (configuration not stated),9%,0%,3%,u
Cc1ccccc1OCC(=O)NCC(=O)OCC(=O)c1ccc2c(c1)CCCC2,x,x,2%,-1%
O=C(CSc1nnc(-c2ccc(Cl)cc2)c(-c2ccc(Cl)cc2)n1)NC1CCCC1,x,5%,1%,x
O=S(=O)(NCCCCNS(=O)(=O)c1c(F)cccc1F)c1ccc2c(c1)OCCO2,5%,0%,-3%,19%
O=S(=O)(c1ccccc1)c1nnn2c1nc(NC1CCN(Cc3ccccc3)CC1)c1cc(Cl)ccc12,7%,-1%,u,6.5µM*
CCOC(=O)N1CCN(C(=O)c2cccn3c(=O)c4cc(Cl)ccc4nc23)CC1,-5%,-1%,10%,x
COc1ccccc1NC(=O)C1CCC(CNS(=O)(=O)c2ccc3c(c2)CC(C)N3C(C)=O)CC1 (configuration not stated),x,0%,-3%,18µM*
CCOc1ccccc1NC(=O)C(=O)NCCc1sc(-c2cccc(F)c2)nc1C,x,0%,5%,x
CC(NC(=O)C1CCN(S(=O)(=O)c2ccc(F)cc2)CC1)c1ccccc1 (configuration not stated),x,-1%,4%,3%
COc1cc2oc3ccccc3c(=O)c2cc1OC,u,10µM*,-1%,7%
O=c1[nH]c(CN2CCN(S(=O)(=O)/C=C/c3ccccc3)CC2)nc2cc(Cl)ccc12,u,0%,-20%,16µM*
COc1ccc(OC)c(CCNC(=O)C(C)n2nc(C)c3c(C)n(-c4ccccc4)nc3c2=O)c1 (configuration not stated),u,0%,0%,-14%
